Reference: the supplement of paper PMC10849652
The full data set covers some 8,800 targets. This sample favours those with a hit. About 0.5% of all pairs of compound and target were hits. Values without a mark were called inactive.

Legend:
Assay in all cases: log2 fold change, soluble protein after heating vs DMSO (PISA); higher = thermal stabilisation; K562 lysate, 10 uM; active = over 0.2 and 3.5 SD of the protein, either way, in both replicates (recomputed)
nilotinib = compound: Cc1cn(-c2cc(NC(=O)c3ccc(C)c(Nc4nccc(-c5cccnc5)n4)c3)cc(C(F)(F)F)c2)cn1 [nilotinib]
Outline: (§1)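 Quantification was by TMTpro 16plex LC-MS/MS with equalised channel sums, applied to the supernatant after 21,000xg for 90 min. Samples were crude K562 extract at 1 mg/mL protein in PBS pH 7.4 with 1 mM MgCl2, treated with 10 μM compound for 30 min, heated for 3 min across 48°C-58°C, pooled and brought to 0.5% NP-40 at 4°C. Values are log-two fold changes in thermal stability relative to solvent controls, from duplicates.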

[1] = compound: Cc1nc(Nc2n[nH]c3c2CN(C(=O)N[C@H](CN(C)C)c2ccccc2)C3(C)C)c2sccc2n1
Outline: as §1

dasatinib = compound: Cc1nc(Nc2ncc(C(=O)Nc3c(C)cccc3Cl)s2)cc(N2CCN(CCO)CC2)n1 [dasatinib]
Outline: as §1

[2] = compound: Cc1ncc(-c2ccnc(Nc3ccc(S(C)(=O)=O)cc3)n2)n1C(C)C
Outline: as §1

[3] = compound: Cn1cc(-c2ccc3c(c2)CCN3C(=O)Cc2cccc(C(F)(F)F)c2)c2c(N)ncnc21
Outline: as §1

quisinostat = compound: Cn1cc(CNCC2CCN(c3ncc(C(=O)NO)cn3)CC2)c2ccccc21 [quisinostat]
Outline: as §1

tipifarnib = compound: Cn1cncc1[C@@](N)(c1ccc(Cl)cc1)c1ccc2c(c1)c(-c1cccc(Cl)c1)cc(=O)n2C [tipifarnib]
Outline: as §1

[4] = compound: NC(=O)Nc1cc(-c2cccc(F)c2)sc1C(=O)N[C@H]1CCCNC1
Outline: as §1

[5] = compound: NC1(c2ccc(-c3nc4ccn5c(=O)[nH]nc5c4cc3-c3ccccc3)cc2)CCC1
Outline: as §1

[6] = compound: NCC(=O)Nc1ccc(-n2nc(C(F)(F)F)cc2-c2ccc3c(ccc4ccccc43)c2)cc1
Outline: as §1

vorinostat = compound: O=C(CCCCCCC(=O)Nc1ccccc1)NO [vorinostat]
Outline: as §1

silmitasertib = compound: O=C(O)c1ccc2c(c1)nc(Nc1cccc(Cl)c1)c1ccncc12 [silmitasertib]
Outline: as §1

[7] = compound: O=C1NC(=O)C(c2cnc3ccccn23)=C1c1cn2c3c(cc(F)cc13)CN(C(=O)N1CCCCC1)CC2
Outline: as §1

entospletinib = compound: c1cn2cc(-c3ccc4cn[nH]c4c3)nc(Nc3ccc(N4CCOCC4)cc3)c2n1 [entospletinib]
Outline: as §1

[8] = compound: NC(=O)c1cnc(N[C@@H]2CCCC[C@@H]2N)nc1Nc1cccc(-n2nccn2)c1
Outline: as §1

UniProt Q9P1F3, sequence (Q9P1F3 whole entry, looked up): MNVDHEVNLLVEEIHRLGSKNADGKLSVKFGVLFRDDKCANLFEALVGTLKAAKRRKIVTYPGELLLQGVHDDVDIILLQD
UniProt Q8N302, sequence (Q8N302 whole entry, looked up): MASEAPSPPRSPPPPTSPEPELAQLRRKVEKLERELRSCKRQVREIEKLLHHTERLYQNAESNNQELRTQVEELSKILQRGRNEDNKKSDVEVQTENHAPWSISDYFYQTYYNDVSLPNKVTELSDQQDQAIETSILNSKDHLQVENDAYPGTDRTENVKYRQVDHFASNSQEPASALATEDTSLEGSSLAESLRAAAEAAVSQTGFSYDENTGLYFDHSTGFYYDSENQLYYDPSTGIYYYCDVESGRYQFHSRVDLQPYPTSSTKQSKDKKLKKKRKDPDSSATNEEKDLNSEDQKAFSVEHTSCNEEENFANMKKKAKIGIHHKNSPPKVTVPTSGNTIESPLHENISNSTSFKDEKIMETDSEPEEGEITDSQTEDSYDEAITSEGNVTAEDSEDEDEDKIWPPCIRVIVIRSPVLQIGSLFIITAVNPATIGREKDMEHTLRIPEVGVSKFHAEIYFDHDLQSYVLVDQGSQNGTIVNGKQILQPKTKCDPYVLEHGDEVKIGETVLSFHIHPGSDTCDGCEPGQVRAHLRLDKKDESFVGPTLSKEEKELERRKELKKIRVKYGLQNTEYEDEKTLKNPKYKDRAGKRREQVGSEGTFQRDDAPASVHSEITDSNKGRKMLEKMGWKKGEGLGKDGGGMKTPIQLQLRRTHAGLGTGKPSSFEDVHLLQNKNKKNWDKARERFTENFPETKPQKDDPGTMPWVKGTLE
UniProt P35611, sequence (P35611 whole entry, looked up): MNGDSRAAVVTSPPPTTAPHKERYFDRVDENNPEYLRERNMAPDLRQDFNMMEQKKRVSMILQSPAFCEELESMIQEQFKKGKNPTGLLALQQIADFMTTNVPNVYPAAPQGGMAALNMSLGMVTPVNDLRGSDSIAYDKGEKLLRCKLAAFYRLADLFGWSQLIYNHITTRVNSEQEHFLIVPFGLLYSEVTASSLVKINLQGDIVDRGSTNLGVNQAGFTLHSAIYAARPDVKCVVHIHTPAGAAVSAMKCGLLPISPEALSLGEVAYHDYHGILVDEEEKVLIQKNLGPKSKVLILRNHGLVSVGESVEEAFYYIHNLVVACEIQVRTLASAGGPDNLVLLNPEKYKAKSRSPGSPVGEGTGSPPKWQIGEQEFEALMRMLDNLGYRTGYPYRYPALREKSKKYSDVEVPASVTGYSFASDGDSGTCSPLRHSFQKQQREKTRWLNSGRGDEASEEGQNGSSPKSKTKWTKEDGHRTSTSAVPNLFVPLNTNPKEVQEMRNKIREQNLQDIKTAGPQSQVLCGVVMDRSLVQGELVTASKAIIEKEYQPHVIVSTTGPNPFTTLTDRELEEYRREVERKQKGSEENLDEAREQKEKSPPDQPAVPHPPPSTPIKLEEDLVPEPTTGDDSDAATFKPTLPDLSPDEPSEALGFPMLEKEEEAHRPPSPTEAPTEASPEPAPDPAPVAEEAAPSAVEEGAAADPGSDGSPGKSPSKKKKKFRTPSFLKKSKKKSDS
UniProt P54886, sequence (P54886 whole entry, looked up): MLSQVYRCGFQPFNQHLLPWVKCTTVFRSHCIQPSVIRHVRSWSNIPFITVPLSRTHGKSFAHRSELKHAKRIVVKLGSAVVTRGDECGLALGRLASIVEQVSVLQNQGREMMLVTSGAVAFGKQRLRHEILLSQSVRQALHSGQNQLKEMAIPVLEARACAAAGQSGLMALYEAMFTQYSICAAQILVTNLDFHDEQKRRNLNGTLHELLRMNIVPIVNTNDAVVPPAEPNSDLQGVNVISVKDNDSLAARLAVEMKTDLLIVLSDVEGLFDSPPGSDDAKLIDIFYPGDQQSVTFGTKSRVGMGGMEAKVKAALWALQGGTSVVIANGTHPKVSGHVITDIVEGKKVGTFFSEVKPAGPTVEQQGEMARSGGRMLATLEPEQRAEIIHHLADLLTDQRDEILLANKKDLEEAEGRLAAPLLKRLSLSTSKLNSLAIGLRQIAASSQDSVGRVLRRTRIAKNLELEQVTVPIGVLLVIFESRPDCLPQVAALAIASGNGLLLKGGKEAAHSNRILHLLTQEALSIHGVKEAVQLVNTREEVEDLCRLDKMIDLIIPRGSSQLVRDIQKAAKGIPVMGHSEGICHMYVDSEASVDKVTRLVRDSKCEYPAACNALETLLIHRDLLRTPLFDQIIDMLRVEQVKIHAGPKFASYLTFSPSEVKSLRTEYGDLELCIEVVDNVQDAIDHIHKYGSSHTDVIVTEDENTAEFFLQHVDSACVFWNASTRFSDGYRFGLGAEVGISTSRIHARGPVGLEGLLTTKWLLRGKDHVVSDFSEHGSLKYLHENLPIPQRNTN
UniProt Q13686, sequence (Q13686 whole entry, looked up): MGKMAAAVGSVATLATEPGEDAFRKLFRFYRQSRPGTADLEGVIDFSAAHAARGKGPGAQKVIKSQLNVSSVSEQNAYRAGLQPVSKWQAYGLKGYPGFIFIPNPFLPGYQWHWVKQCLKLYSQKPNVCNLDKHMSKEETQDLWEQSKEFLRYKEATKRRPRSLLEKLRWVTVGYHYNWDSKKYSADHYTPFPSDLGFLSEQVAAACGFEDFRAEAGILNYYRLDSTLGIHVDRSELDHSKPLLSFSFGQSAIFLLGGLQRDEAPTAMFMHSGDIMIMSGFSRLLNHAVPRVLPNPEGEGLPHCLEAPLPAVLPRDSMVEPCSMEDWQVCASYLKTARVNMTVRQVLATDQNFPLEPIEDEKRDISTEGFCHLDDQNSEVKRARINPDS
UniProt P53396, sequence (P53396 whole entry, looked up): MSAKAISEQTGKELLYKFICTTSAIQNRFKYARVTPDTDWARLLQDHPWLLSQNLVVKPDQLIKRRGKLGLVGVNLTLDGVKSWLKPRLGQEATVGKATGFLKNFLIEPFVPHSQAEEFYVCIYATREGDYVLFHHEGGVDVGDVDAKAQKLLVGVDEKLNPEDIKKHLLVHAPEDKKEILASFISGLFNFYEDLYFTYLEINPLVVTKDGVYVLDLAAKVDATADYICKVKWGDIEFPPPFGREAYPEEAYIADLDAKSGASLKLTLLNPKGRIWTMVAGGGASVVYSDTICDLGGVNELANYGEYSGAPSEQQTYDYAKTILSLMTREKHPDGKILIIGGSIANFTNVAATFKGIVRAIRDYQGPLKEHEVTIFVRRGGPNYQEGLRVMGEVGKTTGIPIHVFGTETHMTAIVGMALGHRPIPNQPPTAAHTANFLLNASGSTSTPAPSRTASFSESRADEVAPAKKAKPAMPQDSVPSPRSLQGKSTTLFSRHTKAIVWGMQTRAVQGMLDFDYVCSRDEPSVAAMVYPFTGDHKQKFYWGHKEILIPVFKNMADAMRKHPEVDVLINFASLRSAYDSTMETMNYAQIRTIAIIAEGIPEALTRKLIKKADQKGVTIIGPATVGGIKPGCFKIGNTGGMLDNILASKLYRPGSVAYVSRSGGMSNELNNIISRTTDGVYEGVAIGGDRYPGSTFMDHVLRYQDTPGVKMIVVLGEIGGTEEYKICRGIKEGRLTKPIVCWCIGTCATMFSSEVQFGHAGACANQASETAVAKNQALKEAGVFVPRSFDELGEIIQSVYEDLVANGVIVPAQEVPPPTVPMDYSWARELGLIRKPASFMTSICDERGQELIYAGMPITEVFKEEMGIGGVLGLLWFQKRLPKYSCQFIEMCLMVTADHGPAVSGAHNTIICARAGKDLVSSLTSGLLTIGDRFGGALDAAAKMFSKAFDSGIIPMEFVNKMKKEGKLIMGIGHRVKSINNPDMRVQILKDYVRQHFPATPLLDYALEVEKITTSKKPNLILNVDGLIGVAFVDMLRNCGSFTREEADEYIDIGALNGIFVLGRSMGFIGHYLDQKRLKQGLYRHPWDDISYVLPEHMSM
UniProt Q2VPB7, sequence (Q2VPB7 whole entry, looked up): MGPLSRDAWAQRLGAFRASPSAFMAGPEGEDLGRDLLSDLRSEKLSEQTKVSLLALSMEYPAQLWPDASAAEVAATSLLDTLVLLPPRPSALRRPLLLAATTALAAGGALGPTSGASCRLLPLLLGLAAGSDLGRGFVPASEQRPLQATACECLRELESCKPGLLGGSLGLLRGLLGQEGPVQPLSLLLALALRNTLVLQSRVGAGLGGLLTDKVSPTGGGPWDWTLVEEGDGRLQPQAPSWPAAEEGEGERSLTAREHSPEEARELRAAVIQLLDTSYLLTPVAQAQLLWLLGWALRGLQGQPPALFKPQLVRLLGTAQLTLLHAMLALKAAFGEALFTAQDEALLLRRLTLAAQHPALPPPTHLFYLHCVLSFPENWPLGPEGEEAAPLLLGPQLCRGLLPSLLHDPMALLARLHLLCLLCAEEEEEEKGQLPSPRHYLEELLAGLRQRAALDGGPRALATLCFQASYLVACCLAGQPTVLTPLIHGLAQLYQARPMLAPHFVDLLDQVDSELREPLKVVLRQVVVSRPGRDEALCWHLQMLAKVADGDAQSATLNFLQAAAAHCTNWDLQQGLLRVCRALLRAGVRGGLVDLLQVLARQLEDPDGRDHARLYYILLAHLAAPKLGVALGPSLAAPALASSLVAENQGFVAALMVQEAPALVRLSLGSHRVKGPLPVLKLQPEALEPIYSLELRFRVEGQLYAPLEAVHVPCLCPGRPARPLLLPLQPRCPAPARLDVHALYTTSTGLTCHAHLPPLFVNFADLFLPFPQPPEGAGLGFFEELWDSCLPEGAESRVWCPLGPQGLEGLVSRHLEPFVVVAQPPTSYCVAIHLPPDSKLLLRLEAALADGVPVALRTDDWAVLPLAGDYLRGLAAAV
UniProt Q9BQI0, sequence (Q9BQI0 whole entry, looked up): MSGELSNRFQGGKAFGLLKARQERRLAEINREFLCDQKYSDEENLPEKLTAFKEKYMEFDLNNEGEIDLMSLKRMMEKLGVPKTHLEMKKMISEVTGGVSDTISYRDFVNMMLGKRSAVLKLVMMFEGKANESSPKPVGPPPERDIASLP

Target	log2 fold change (nilotinib)	log2 fold change [1]	log2 fold change (dasatinib)	log2 fold change [2]	log2 fold change [3]	log2 fold change (quisinostat)	log2 fold change (tipifarnib)	log2 fold change [4]	log2 fold change [5]	log2 fold change [6]	log2 fold change (vorinostat)	log2 fold change (silmitasertib)	log2 fold change [7]	log2 fold change (entospletinib)	log2 fold change [8]
ANKRD40 (UniProt Q6AI12)	-0.04	-0.115	0.197	0.071	-0.064	-0.161	0.137	-0.001	-0.119	0.914 (active)	-0.217	-0.088	0.007	-0.057	
ABRACL (UniProt Q9P1F3)	0.194	0.006	-0.119	-0.042	-0.067	0.053	0.023	-0.083	-0.076		-0.845 (active)	0.111	0.088		0.037
ARL13B (UniProt Q3SXY8)			0		-0.012	-0.313		0.095	0.013	0.01	-0.186	-0.024	-0.064		0.131
AP5B1 (UniProt Q2VPB7)	0.001	-0.033	0.065	-0.053	-0.072	-0.027	-0.087	0.324 (active)	-0.036		-0.062	0.044	-0.094	0.022	-0.023
ALKBH7 (UniProt Q9BT30)	-0.039	-0.04	-0.017	-0.452	-0.226	0.006	0.107	0.044	-0.099		1.23 (active)	-0.031	0.079	0.151	
ALDH18A1 isoform 2 (UniProt P54886)			0.089		0.181	0.397		-0.093		0.097			0.204		
ABCA3 (UniProt Q99758)			0.044		-0.066	0.08		-0.092	-0.019	-0.157	0.087	-0.062	0	0.28	0.001
ANP32E isoform 3 (UniProt Q9BTT0)										0.135				-0.095	
ALDH3A1 (UniProt P30838)			1.35 (active)		-0.024	-0.381		-0.065	-0.018		0.145	-0.113	0.023		0.055
ALKBH1 (UniProt Q13686)	-0.087	-0.026	-0.249	-0.052	0.007		0.137		0.116	-0.089	-0.284 (active)	0.135		-0.052	
AMDHD2 (UniProt Q9Y303)						-0.001		0.048		-0.092			0.042		
ALG13 isoform 2 (UniProt Q9NP73)	0.142	-0.082		-0.066			0.371								
ANKRD30A (UniProt Q9BXX3)	-0.008	-0.012	0.006	-0.039	-0.017	0.179	0.15	0.047					-0.011	-0.135	0.807
AP3D1 isoform 2 (UniProt O14617)	-0.287	0.035		0.376			-0.132		-0.121	0.179	-0.738 (active)	0.02			0.034
AIMP2 isoform 2 (UniProt Q13155)						-0.106		0.067					-0.07		0.017
ADD1 isoform 4 (UniProt P35611)			-0.017		-0.075				-0.274	0.037	0.237	-0.148		0.056	-0.109
ARHGEF2 (UniProt V9GYF0)	0.029	-0.119	0.02	-0.113	-0.139		-0.23			0.157				0.081	0.117
ACTG1 (UniProt K7EM38)														-0.453	0.171
ANKRD30B (UniProt Q9BXX2)	0.061	-0.076	-0.061	0.072	-0.015		-0.065		-0.051	0.228	0.147	0.047		0.025	0.059
ACLY isoform 2 (UniProt P53396)	0.08	0.038		0.191		0.162	0.02	-0.027		0.091			-0.061	-0.047	-0.062
AGGF1 (UniProt Q8N302)	0.02	0.055		0.087		-0.041	-0.06	-0.007	0.024	0.135	0.059	-0.06	0	-0.015	0.075
AIF1L (UniProt Q9BQI0)	-0.263	-0.176	0.118	0.142	-0.058	-0.075	0.123	-0.112	0.016		-0.048	0.083	0.022	0.116	-0.012
ADAM17 (UniProt P78536)	-0.093	-0.151	-0.032	0.021	0.054	0.01	0.039	0.002	-0.012	0.014	0.089	-0.006	0.042	0.014	
